From PubChem BioAssay
MOR-DOR inv ag = inverse agonists of MOR-DOR heterodimerization, primary screen, cell-based, luminescence. Mu-type opioid receptor (Homo sapiens) + Delta-type opioid receptor (Homo sapiens), …. cell-based MOR-DOR heterodimer luminescence, inverse agonism. inhibition, % at 9.3 µM. 0.21% of 340,000 active. AID 504357, 2011; in the data active = inhibition above about 22%, passing the limit was not always enough;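 note: 0% = cells with DMSO and 100% = wells without cells with DMSO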
Target sequence (P35372 whole entry, looked up): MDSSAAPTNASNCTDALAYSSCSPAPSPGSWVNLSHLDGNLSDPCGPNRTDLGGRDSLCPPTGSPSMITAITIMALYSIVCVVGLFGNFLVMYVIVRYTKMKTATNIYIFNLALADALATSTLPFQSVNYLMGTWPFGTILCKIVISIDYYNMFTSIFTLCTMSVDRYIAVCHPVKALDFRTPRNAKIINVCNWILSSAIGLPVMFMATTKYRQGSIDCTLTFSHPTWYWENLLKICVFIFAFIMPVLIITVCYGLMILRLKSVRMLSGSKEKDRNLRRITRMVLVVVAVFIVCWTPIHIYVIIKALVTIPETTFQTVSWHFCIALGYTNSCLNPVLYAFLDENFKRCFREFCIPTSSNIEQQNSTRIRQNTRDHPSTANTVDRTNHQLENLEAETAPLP
Target sequence (P41143 whole entry, looked up): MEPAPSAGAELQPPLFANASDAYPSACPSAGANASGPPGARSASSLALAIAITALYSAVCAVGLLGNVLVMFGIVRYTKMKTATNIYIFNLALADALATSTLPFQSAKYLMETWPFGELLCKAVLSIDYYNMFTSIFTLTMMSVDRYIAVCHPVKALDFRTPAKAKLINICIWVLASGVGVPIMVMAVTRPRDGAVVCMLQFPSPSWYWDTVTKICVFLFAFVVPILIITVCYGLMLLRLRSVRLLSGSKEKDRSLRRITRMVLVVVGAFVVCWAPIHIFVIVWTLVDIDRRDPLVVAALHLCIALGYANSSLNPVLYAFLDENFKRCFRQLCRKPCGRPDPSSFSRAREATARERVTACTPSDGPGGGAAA
MOR-DOR ag = agonists of OPRM1-OPRD1 heterodimerization, primary screen, cell-based, luminescence; 0.3% of 340,000 active; cells; activation, % at 9.3 µM; in the data active = activation above about 18%;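 note: 0% = vehicle-treated cells and 100% = reference agonist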
HTR5A inv ag = HTR5A inverse agonists in luminescence cell assay, primary screen, counter-screen for OPRM1-OPRD1 heterodimer inverse agonist project, full-deck HTS; inhibition, % at 9.3 µM; 0.083% of 340,000 active; HTR5A cell line, inverse agonism; in the data active = inhibition mostly above about 23%, no sharp cut-off; inactive = mostly below about 18%;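 note: 0% = cells with DMSO and 100% = no-cell wells with DMSO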
HTR5A ag = HTR5A agonists in luminescence cell assay, primary screen, counter-screen for OPRM1-OPRD1 heterodimer agonist project, full-deck HTS. 5-hydroxytryptamine receptor 5A (Homo sapiens), P47898. cell-based. activation, % at 9.3 µM. 0.61% of 340,000 active. AID 504692, 2011; in the data active = activation mostly above about 9.5%, no sharp cut-off; inactive = mostly below about 7.6%;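 note: 0% = cells with vehicle only and 100% = reference agonist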
* marks the source's active call; other numbers are inactive results. Most compounds without a hit are left out; they make up all but 1.1% or so of the library.

SMILES | MOR-DOR inv ag | MOR-DOR ag | HTR5A inv ag | HTR5A ag
O=CC1=C(c2ccccc2)Oc2ccccc2O1 | -29 | 6 | -42 | 11*
COc1ccccc1NS(=O)(=O)c1cccc(-n2c(O)c(C=Nc3ccccc3C(=O)O)c3ccccc3c2=O)c1 | -7 | 1 | 34 | 14*
O=C(NC(=S)Nc1ccccc1C(=O)O)c1cncc(Br)c1 | 13 | -3 | -7 | 2
Cc1cccc(C(=O)OCC(=O)c2cccc(Br)c2)c1O | 1 | 0 | 11 | -4
C[C@H](CO)N1C[C@H](C)[C@@H](CN(C)S(=O)(=O)c2ccc(F)cc2)Oc2ccc(NC(=O)c3ccncc3)cc2C1=O | 14 | -2 | 4 | 9.5*
Cn1nnc(NC(=S)NC(=O)c2cccs2)n1 | 31 | -6 | 21 | -9
CN(CC(=O)Nc1c(Cl)cccc1Cl)C(=O)c1ccc(-n2cncn2)c([N+](=O)[O-])c1 | -5 | 1 | -31 | 11*
COc1cc(C#Cc2c(-c3cncn3C)n(C)c3ccc(-c4cnc(OC)nc4)cc23)cc(OC)c1 | -5 | 1 | -44 | 12*
COc1cc(CNC[C@H]2O[C@@H](n3cnc(C(N)=O)n3)[C@H](O)[C@@H]2O)ccc1OCc1cccc(Cl)c1 | 14 | -3 | -1 | 0
CCCn1c(SC(C(=O)Nc2cccc(OC)c2)c2ccccc2)nc2ccccc2c1=O (stereo not drawn) | 1 | 0 | -44 | 13*
O=[N+]([O-])c1ccc(S(=O)(=O)NN=Cc2ccc(Cl)c(Cl)c2)cc1 | 8 | -2 | -50 | 13*
O=Cc1c(NCc2cccc(F)c2)c2ccccc2[nH]c1=O | 20 | -4 | 6 | -2
CCOc1ccc(NC(=O)c2cc(OC)nc3ccccc23)cc1 | 4 | -1 | -46 | 12*
CCCN1CCC(=NNC(=O)c2ccc(Br)o2)CC1 | -3 | 0 | -7 | 3
N#CC(C#N)=C1C=CC=CN1/C(=C\c1ccco1)C(=O)c1ccc(Br)cc1 | 29* | -5 | -4 | -2
O=C(CCC(=O)N(c1ccccc1)C(C(=O)NC1CCCC1)c1ccncc1)Nc1cccnc1 (stereo not drawn) | 20 | -3 | -20 | 3
CC12CCC(=O)N1C(C(=O)Nc1ccccc1F)CS2 (stereo not drawn) | -15 | 2 | 28 | -9
CCCCCCN(C(=O)CCl)c1ccccc1 | -271 | 53* | -7 | 64*
COc1ccccc1-c1ccc(SCc2ccc(F)cc2)nn1 | -2 | 0 | -26 | 9.5*
Clc1ccc(/C=C/c2nc3ccccc3[nH]2)c(Cl)c1 | -33 | 7 | -17 | 13*
O=c1c2c(n3nnnc3n1-c1ccccc1)-c1ccccc1CC21CCCC1 | -1 | 0 | -16 | 10
Cc1cccc(NC(=S)N(CCN(C)C)C(C)c2cccnc2)c1 (stereo not drawn) | 3 | -1 | 24 | -3
COc1ccc(C(=O)O/N=C(\N)Cc2ccc(Cl)c(Cl)c2)cc1OC | -127 | 22* | -143 | 42*
NC(=O)c1c(NC(=O)C(=O)N2CCOCC2)sc2c1CCC2 | 9 | -2 | 0 | 0
COc1ccc(CC(NC(=O)c2ccccc2)C(=O)NCC(=O)O)cc1 (stereo not drawn) | 5 | -1 | 8 | 6
SMILES | MOR-DOR inv ag | MOR-DOR ag | HTR5A inv ag | HTR5A ag
CCc1ccc(S(=O)(=O)/N=C2/C=C(Sc3ncn[nH]3)C(=O)c3ccccc32)cc1 | -143 | 30* | 17 | 4
Cc1ccc(CNC(=S)Nc2ccc(NS(=O)(=O)c3ccc(C)cc3)cc2)cc1 | -21 | 4 | 11 | 11*
Cc1ccc(NC(=O)c2ccc3ccccc3n2)nc1 | 5 | -1 | -51 | 14*
O=S(=O)(NC(=NC1CCCCC1)c1ccccc1)c1ccccc1 | 8 | -2 | 1 | 4
COc1ccc(S(=O)(=O)N2CCOCC2)cc1NC(=O)CSc1ncccn1 | 8 | -1 | -44 | 11*
NNc1nc(-c2ccccc2)c2cc(Br)ccc2n1 | 20 | -5 | 4 | -1
COc1ccc(CN2C(=O)c3cccnc3C2=O)cc1S(=O)(=O)N(C)c1cccc(C)c1 | 10 | -2 | 19 | -6
C[C@H](CO)N1C[C@H](C)[C@@H](CN(C)S(C)(=O)=O)Oc2ccc(NC(=O)Nc3ccc4c(c3)OCO4)cc2C1=O | -26 | 5 | -20 | 0
CCOC(=O)C1(CCOC)CCN(Cc2cccc(OCc3ccccc3)c2)CC1 | -30 | 6 | -17 | 5
O=C(c1ccccc1F)N1C(=O)c2cccc3cccc1c23 | -13 | 2 | -38 | 12*
CCOC(=O)c1[nH]c(C)c(C(=O)Nc2ccc(C)c(C)c2)c1C | 13 | -3 | -37 | 13*
CCOC(=O)c1ccc[n+](CC(=O)c2ccc(NC(=O)c3ccccc3)cc2)c1 | -3 | 1 | -8 | 3
Nc1nonc1-n1nnc(C(=O)N/N=C/c2ccc(Br)cc2)c1-c1ccc2c(c1)OCO2 | 0 | 0 | -23 | 2
O=C1c2ccccc2C(=O)N1CC1c2ccccc2CCN1C(=O)CN1CCOCC1 (stereo not drawn) | -1 | 0 | -27 | 11*
O=C(Nc1ccc(N2CCN(Cc3ccccc3F)CC2)cc1)c1ccccc1[N+](=O)[O-] | -3 | 1 | -12 | 2
O=c1c2c(n3cnnc3n1-c1ccccc1)-c1ccccc1CC21CCCC1 | 18 | -4 | -7 | 13*
C[C@H](NS(=O)(=O)c1ccc(Cl)cc1)C(=O)OCC(=O)Nc1cc(S(=O)(=O)N2CCOCC2)ccc1Cl | -2 | 0 | -6 | 2
CC(=O)Nc1ccc(NC(=O)COC(=O)c2ccc([N+](=O)[O-])o2)cc1 | -47 | 9 | -48 | 13*
CC(C)CN1C(=O)c2ccc(C(=O)NCc3ccccn3)cc2C1=O | -1 | 0 | -10 | 9.6*
Cc1cc2c3c([nH]c2cc1S(=O)(=O)NCc1ccc(CN2CCCCCC2)o1)CCCC3=O | 11 | -2 | -4 | 2
Cc1[nH][nH]c(=O)c1C(c1c(C)[nH][nH]c1=O)c1cn(Cc2ccc(Cl)c(Cl)c2)c2ccccc12 | 33 | -6 | -30 | 1
COc1cc(/C=C2\SC(=S)N(Nc3ncc(C(F)(F)F)cc3Cl)C2=O)ccc1O | 6 | -1 | 41* | -9
CN(CC(=O)Nc1ccccc1Br)C(=O)COc1cccc2c1OC(C)(C)C2 | 4 | -1 | 20 | 9
Cc1cccc2sc(NNC(=O)c3ccc(S(=O)(=O)N4CC(C)CC(C)C4)cc3)nc12 (stereo not drawn) | -133 | 23* | -43 | 15*
O=C(O)/C=C/C(=O)c1c(-c2ccccc2)[nH]c2ccccc12 | 15 | -3 | 9 | -2
NC(=O)c1cc(Cc2ccccc2)sc1NC(=O)c1ccco1 | -5 | 1 | -10 | 3
CC1(C(=O)OCC(=O)NCCNC(=O)COC(=O)C2(C)CC2(Cl)Cl)CC1(Cl)Cl (stereo not drawn) | 6 | -1 | -24 | 12*
C[C@H](CO)N1C[C@H](C)[C@@H](CN(C)S(=O)(=O)c2cccs2)Oc2ccc(NS(=O)(=O)c3ccccc3)cc2C1=O | 0 | 0 | 6 | 1
O=C1C2C3CCC(C3)C2C(=O)N1c1ccc(OS(=O)(=O)c2ccccc2)cc1 (stereo not drawn) | -13 | 3 | -2 | 13*
CC(=O)n1cc(N(C(=O)CCl)c2ccc(C)cc2)c2ccccc21 | -339 | 66* | 4 | 55*
